Experimental findings from PubChem BioAssay AID1851 (National Center for Advancing Translational Sciences (NCATS), 2009) are described below.

Values joined by “and” are separate entries in the source; they are usually repeats but may differ in a detail not shown here. Equal entries are not always repeated. About 2,600 (16%) of roughly 16,000 compounds were called active. Roughly 20% stayed inconclusive and do not appear here. A selection follows. Values without a mark were called inactive. Calls follow the shape of the dose curve; as a rule, active = well fitted curve in the direction sought with a large enough effect; inconclusive = small, poorly fitted or top-dose-only effect, or effect the other way; inactive = no such curve, though single readings can be large or run the other way.
% is scaled to controls: 0 for no effect and ±100 for the full control effect.

In this test the target is Cytochrome P450 2D6 (Homo sapiens) (UniProt P10635). The test is described as follows: Cytochrome panel assay with activity outcomes. Particulars: recombinant CYP, pro-luciferin dealkylation, luminescence, p450-cyp2d6; series mostly up to 57.1 µM.
Sequence of Cytochrome P450 2D6 (Homo sapiens) (P10635 whole entry, looked up): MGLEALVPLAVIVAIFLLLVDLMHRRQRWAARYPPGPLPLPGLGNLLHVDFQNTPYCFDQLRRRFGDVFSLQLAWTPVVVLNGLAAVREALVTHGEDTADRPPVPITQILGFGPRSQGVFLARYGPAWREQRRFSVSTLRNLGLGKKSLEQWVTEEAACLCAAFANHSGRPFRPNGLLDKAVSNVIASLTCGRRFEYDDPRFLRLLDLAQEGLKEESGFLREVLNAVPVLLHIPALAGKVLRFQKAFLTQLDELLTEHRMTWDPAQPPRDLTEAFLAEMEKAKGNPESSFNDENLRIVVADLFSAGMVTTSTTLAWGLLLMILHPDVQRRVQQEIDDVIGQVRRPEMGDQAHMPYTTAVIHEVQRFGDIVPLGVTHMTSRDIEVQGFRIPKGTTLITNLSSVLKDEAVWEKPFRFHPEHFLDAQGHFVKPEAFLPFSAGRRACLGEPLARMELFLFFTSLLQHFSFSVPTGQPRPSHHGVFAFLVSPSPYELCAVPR
Consider `CC1CCC(=NNC(=O)Cc2ccccc2)CC1` (stereo unspecified), for which the AC50 – broadly, the concentration giving half of the maximal activity seen – was “inactive”.
The same measure, in the same setting: then `CCNc1ncc2nc(-c3ccc(F)cc3)c(=O)n(C)c2n1`, with “inactive”; and `CCOc1c2ccc(C(=O)NC3CCCc4ccccc43)cc2nn1C` (stereo unspecified), with 7.94 µM (active).
With `Clc1ccc(-c2nnc(-c3cccc4ccccc34)o2)cc1Cl`, the activity, negative = inhibition was 17.5% [at 11.4 µM].
For `NCCC(=O)O`, the AC50 result is “inactive”.
On the same count and under the same terms, under `CCC1OC23CCCCC2C(C#N)(C(=N)O3)C1(C#N)C#N` (stereo unspecified) stands “inactive”; under `C=CC1=C(C)C2=Cc3c(C=C)c(C)c4[n]3[Sn+2][n]3c(c(C)c(CCC(=O)O)c3=CC3=NC(=C4)C(C)=C3CCC(=O)O)=CC1=N2`, 1.26 µM (active).
Still for that read-out and setting: under `Cc1ccc(-n2nc(C)c3c2OC(N)=C(C#N)C3c2ccco2)cc1` (stereo unspecified) stands “inactive”.
Same read-out and setting: under `CCCCNc1ccc(C(=O)OCCOCCOCCOCCOCCOCCOCCOCCOCCOC)cc1` stands “inactive”.
With `Cc1nc2cnc(N3CCN(C)CC3)nc2n(-c2ccccc2)c1=O`, the AC50 entry was “inactive”.
Still for that read-out and setting: under `C/C(CCC(=O)OC[C@@H]1O[C@H](C#Cc2ccccc2)C=C[C@@H]1Oc1ccc(C)cc1)=N/O[C@@H](C)CN1CCCc2nc(C)c(C)cc21` stands 3.16 µM (active).
The same measure, in the same setting: under `Cc1cc(C)nc(NN2C(=O)/C(=C/c3ccccc3)SC2=S)n1` stands “inactive”; under `C=CCNC(=S)NNc1ncnc2sc3c(c12)CC(C)(C)OC3`, “inactive”.
Consider `O=c1c(O)c(-c2ccc(O)cc2)oc2cc(O)cc(O)c12`, for which the AC50 is 10 µM (active).
The same measure, in the same setting: then `O=C1C2C3C=CC(C3)C2C(=O)N1/N=C/c1cn(Cc2ccc(F)cc2)c2ccccc12` (stereo unspecified), with “inactive”.
For `CC(=O)[C@H](C(=N)C#N)C(=O)Nc1ccccc1`, the activity, negative = inhibition was 5.49% [at 11.4 µM].
On the same count and under the same terms, then `CC(C)CNc1nc(N)[nH]c(=O)c1NC=O`, with -2.42% [at 11.4 µM].
On to `COc1ccc(C(=O)Nc2cccc(OC(=O)c3ccc(C)c(C)c3)c2)cc1`, for which the AC50 result is “inactive”.
Still for that read-out and setting: under `Cc1cccc(-c2nc(CN3CCCC(C(=O)NC4CCCCC4)C3)c(C)o2)c1` (stereo unspecified) stands 4.47 µM (active); under `O=C(O)[C@@H]1CCCNC1`, “inactive”; under `CN(Cc1ccco1)c1ccnc(-c2cccc(NS(C)(=O)=O)c2)n1`, 20 µM (active).
For `O=C(O)c1c(-c2c3ccc(=O)cc-3oc3cc(O)ccc23)cc2ccccc2c1-c1ccccc1`, the activity, negative = inhibition was 6.33% [at 11.4 µM].
Regarding `O=C1CC2(CCCC2)CC(=O)N1CCCCNC[C@H]1COc2ccccc2O1`, the AC50 was 5.01 µM (active).
Take `CCn1ccc(C(=O)NC2C(=O)N3C(C(=O)O)=C(C)CSC23)n1` (stereo unspecified): the AC50 entry is “inactive”.
Turning to `CC(=O)Nc1ccc(NCN2C(=O)C3C4CCC(C4)C3C2=O)cc1` (stereo unspecified), the AC50 entry is “inactive”.
With `CS(=O)(=O)N1CCC2(CCN(c3ccccc3)CC2)CC1`, the AC50 entry is “inactive”.
Consider `CCOc1ccc2ccccc2c1C(=O)N[C@@H]1C(=O)N2[C@@H]1SC(C)(C)[C@@H]2C(=O)O`, for which the activity, negative = inhibition is 3.09% [at 25.6 µM].
Turning to `Cc1ccc(C)c(S(=O)(=O)NCc2ccc(C(=O)N3CCC(Cc4ccccc4)CC3)cc2)c1`, the AC50 entry was “inactive”.
On the same count and under the same terms, then `O=C(O)[C@H]1CN(CCCP(=O)(O)O)CCN1`, with “inactive”.
`CC(C)=CCC/C(C)=C/CO/N=C1/C[C@@H](O)[C@@H](O)[C@@H]2[C@@H]3C(=O)N(Cc4ccccc4)C(=O)[C@H]3CC[C@H]12`: the activity, negative = inhibition is -8.8% [at 11.4 µM].
On to `C[C@@H](c1ccccc1)N1C(=O)[C@H]2[C@@H]3[C@H](O)[C@H](O)CC(=O)[C@H]3CC[C@H]2C1=O`, for which the activity, negative = inhibition is 12.3% [at 11.4 µM] and 1.84% [at 11.4 µM].
The same measure, in the same setting: under `C#CCCCO/N=C1/C[C@@H](O)[C@@H](O)[C@@H]2[C@@H]3C(=O)N(CCC(=O)OCC)C(=O)[C@H]3CC[C@H]12` stands 5.95% [at 11.4 µM].
Turning to `Cc1ccc(N2CC(C(=O)Nc3cc(C)on3)CC2=O)cc1` (stereo unspecified), the AC50 entry was “inactive”.
The same measure, in the same setting: under `COc1ccccc1C(c1nnnn1C(C)(C)C)N1CCN(Cc2ccncc2)CC1` (stereo unspecified) stands 2.82 µM (active); under `COc1ccc(-c2nn(-c3ccccc3)cc2/C=N/NC(=O)c2ccc3c(c2)OCO3)cc1`, “inactive”.
Still for that read-out and setting: then `NS(=O)(=O)c1cc2c(cc1Cl)N[C@@H](C(Cl)Cl)NS2(=O)=O`, with “inactive”.
Still for that read-out and setting: under `CC(C)c1ccc2c(c1)CC[C@H]1[C@@](C)(CN)CCC[C@@]21C` stands 1.26 µM (active); under `CN(C)c1nc(N)c(C(=O)N=C(N)N)nc1Cl`, “inactive”; under `COc1ccc(-c2cc(C(=O)Nc3cnn(Cc4ccccc4C)c3)no2)cc1OC`, “inactive”.
Regarding `CC(=O)c1cnc2c(C(=O)O)cnn2c1C`, the AC50 entry was “inactive”.
Same read-out and setting: under `CCC(=O)N[C@@H]1CCc2cccc(OC)c2C1` stands “inactive”.
For the compound `COc1ccccc1CNS(=O)(=O)c1ccc2[nH]cc(C(=O)O)c(=O)c2c1`, the AC50 result is “inactive”.
Still for that read-out and setting: then `COC(=O)C1=C(C)NC(C)=C(C(=O)OC(C)C)C1c1cccc2nonc12` (stereo unspecified), with “inactive”; and `CN(C)S(=O)(=O)Oc1ccc(Cl)cc1C(=O)Nc1cccc(C(F)(F)F)c1`, with “inactive”; and `COc1ccccc1-c1nc(NCc2cccs2)c2ccccc2n1`, with 1 µM (active).
Same read-out and setting: then `CC(C)C[C@H](NC(=O)[C@@H](O)[C@@H](N)Cc1ccccc1)C(=O)O`, with “inactive”; and `CCc1cc(Cl)c(OC)c(C(=O)NC[C@@H]2CCCN2CC)c1O`, with 0.0501 µM (active); and `COc1ccc(Sc2ccc(NC(=O)c3ccccc3Cl)cc2C#N)cc1`, with “inactive”.
Still for that read-out and setting: under `COc1ccc(S(=O)(=O)N2CCc3ccccc3C2)cc1OC` stands “inactive”.
Consider `CCOC(=O)C1CCCN(c2ncnc3c2cnn3-c2cccc(C)c2)C1` (stereo unspecified), for which the AC50 result is “inactive”.
For `CN1CCN(c2ncc3nc(-c4ccc(F)cc4)c(=O)n(C4CC4)c3n2)CC1`, the AC50 result was “inactive”.
The same measure, in the same setting: then `Cc1ccc(NC(=S)Nc2ccc(Br)cc2)cc1`, with “inactive”; and `COc1ccc(N2C(=O)CCC(C(=O)O)C2c2ccc(F)cc2)cc1` (stereo unspecified), with “inactive”; and `CC(=O)N(/N=C1\Sc2ccccc2C1=O)c1ccccc1`, with “inactive”.
Still for that read-out and setting: then `CCc1c(C)nc2ccc(Br)cc2c1Cl`, with 12.6 µM (active); and `COCCCn1nnnc1SCC(=O)N1CCCC1`, with “inactive”; and `Cc1ccc(NC(=O)c2cccc(N(C)C)c2)cc1NC(=O)c1ccc(O)cc1`, with “inactive”.
Still for that read-out and setting: then `CN(C)S(=O)(=O)c1ccc(C(=O)Nc2ccc(CN3CCCC3)cc2)cc1`, with 2.51 µM (active); and `Cn1c(=O)n(-c2cccc(Cl)c2)c(=O)c2c3c(sc21)COC(C)(C)C3`, with “inactive”; and `CC1(C)Oc2ccc(C#N)cc2[C@H](N2CCCC2=O)[C@H]1O`, with “inactive”.
`Cc1ccc(C2CC(C(F)(F)F)n3nc(C(=O)NCCN4CCOCC4)cc3N2)cc1` (stereo unspecified): the AC50 result was “inactive”.
Regarding `CC(=O)Oc1ccc(C(c2ccc(OC(C)=O)cc2)c2ccccn2)cc1`, the activity, negative = inhibition was -11.5% [at 25.6 µM].
Take `Fc1ccc(Nc2nc(-c3ccoc3)nc3ccccc23)cc1`: the AC50 entry was “inactive”.
Consider `O=C(CCc1ccccc1)NNC(=S)NC(=O)c1ccccc1`, for which the AC50 result is “inactive”.
For the compound `C[C@@]1(CCOCc2ccccc2)NC(=O)NC1=O`, the activity, negative = inhibition is -5.74% [at 11.4 µM].
For the compound `CCCCCN(CCCCC)C(=O)[C@H](CCC(=O)O)NC(=O)c1ccc(Cl)c(Cl)c1`, the AC50 result was “inactive”.
On the same count and under the same terms, then `C[C@@H]1c2cccc(O)c2C(O)=C2C(=O)[C@@]3(O)C(O)=C(C(N)=O)C(=O)[C@@H](N(C)C)[C@@H]3[C@@H](O)[C@@H]21`, with “inactive”; and `O=C(Nc1cccc(F)c1)/C(=C\c1ccco1)NC(=O)c1cccs1`, with “inactive”.
On the same count and under the same terms, then `O=C(NC(N1CCCC1)C(Cl)(Cl)Cl)c1ccccc1` (stereo unspecified), with “inactive”; and `Cc1ccc(C(=O)C2CCNCC2)cc1`, with 1.41 µM (active); and `O=C(Nc1ccccc1C(=O)Nc1ccc2c(c1)OCO2)c1ccco1`, with 12.6 µM (active).
In the case of `NCC[C@H](O)C(=O)N[C@H]1C[C@@H](N)[C@@H](O[C@H]2O[C@@H](CN)[C@@H](O)[C@@H](O)[C@@H]2O)[C@@H](O)[C@@H]1O[C@H]1O[C@@H](CO)[C@@H](O)[C@@H](N)[C@@H]1O`, the activity, negative = inhibition is 3.98% [at 25.6 µM].
The same measure, in the same setting: under `CCN1C(=O)[C@H]2[C@H]3[C@H](O)[C@H](O)C/C(=N/OC[C@@H](O)COCc4ccco4)[C@@H]3CC[C@@H]2C1=O` stands 19.4% [at 11.4 µM] and 13.7% [at 11.4 µM].
As to `C#CCCCO/N=C1/C[C@@H](O)[C@@H](O)[C@@H]2[C@@H]3C(=O)N(C[C@@H]4CCCO4)C(=O)[C@H]3CC[C@@H]12`, the activity, negative = inhibition was 9.44% [at 11.4 µM].
Regarding `Cc1cnc(CNc2ncncc2-c2ccoc2)cn1`, the AC50 entry was “inactive”.
Still for that read-out and setting: under `O=C(NCC1CCC(C(=O)O)CC1)OCc1ccccc1` (stereo unspecified) stands “inactive”; under `CCOC(=O)Cc1csc(NC(=S)NC(=O)c2ccc(F)cc2)n1`, “inactive”.
Still for that read-out and setting: under `Cc1nn(C(C)C(=O)Nc2sc3c(c2C#N)CCCC3)c(C)c1[N+](=O)[O-]` (stereo unspecified) stands “inactive”; under `C[C@@H](CN1CCC(Cc2ccccc2)CC1)[C@@H](O)c1ccc(O)cc1`, “inactive”.
The same measure, in the same setting: then `CC(O)CN(CCC(N)=O)CCC(N)=O` (stereo unspecified), with “inactive”.
Regarding `FC(F)(F)c1ccccc1-c1nccc(N2CCNCC2)n1`, the AC50 entry is “inactive”.
On to `CCOc1ccc2nc(N3CCCCCC3)sc2c1`, for which the AC50 is 1 µM (active).
The same measure, in the same setting: then `CN(C)Cc1ccccc1-c1cc(-n2ccnc2)ncn1`, with 2.51 µM (active); and `COCCCNC(=O)CCC(=O)Nc1ccc2nc(N3CCOCC3)cc(C)c2c1`, with “inactive”.
Still for that read-out and setting: then `COC(=O)C1=C(C)NC(=O)NC1c1ccsc1` (stereo unspecified), with “inactive”; and `COc1ccc(OCc2nnc(SCC(=O)O)n2N)cc1`, with “inactive”.
Still for that read-out and setting: then `O=C(Cn1cnc2ccccc2c1=O)Nc1nnc(SCc2ccccc2)s1`, with “inactive”.
As to `CCOC(=O)COc1c(OC)cc(Cl)cc1C1Nc2ccccc2C(=O)N1c1cccc(C)c1` (stereo unspecified), the AC50 entry is “inactive”.
On the same count and under the same terms, under `COCCNc1nc(-c2c(C)noc2C)nc2ccccc12` stands “inactive”.
The same measure, in the same setting: under `O=C(N/N=C/c1ccccn1)c1ccc(Br)o1` stands “inactive”.
In the case of `Cc1oc(-c2cccs2)[n+]([O-])c1C`, the AC50 result is “inactive”.
